Assay results from PubChem BioAssay (NCATS).
Records with an inconclusive call do not appear. The source made the active and inactive calls. Calls come from the whole dose curve; as a rule, active = well fitted cell-killing curve with a large enough effect in the repeat runs; inconclusive = weak or mixed curves, or effect the other way; inactive = flat fitted curve, though single readings scatter.

experiment: qHTS assay for small molecule antagonists of the retinoid-related orphan receptor gamma (ROR-gamma) signaling pathway - cell viability counter screen (AID 720652); conditions: RORgamma reporter cell line viability counter screen; series mostly up to 92.2 µM; activity change, negative = cytotoxicity: at the top concentration;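 note: compound exposure lasted 16 hr before ATP read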
Description: National Center for Advancing Translational Sciences [NCATS]
NIH Chemical Genomics Center [NCGC]
National Institutes of Environmental Health Sciences [NIEHS]
National Toxicology Program [NTP]
Nuclear steroid hormone receptors are involved in many biological processes including inflammatory responses, cell proliferation, and apoptosis. Environmental factors or compounds disrupting these nuclear receptor pathways and gene expression may promote susceptibility to immunotoxicants and autoimmune diseases. One important group of these expression factors are the retinoid-related orphan receptors. To assess compounds that may interfere with the retinoid-related orphan receptor gamma (ROR-gamma) transcription factor, a cell-based luciferase assay was used.
The CHO cell-based assay utilizes a TET-inducible ROR expression factor and ROR response element-LUC reporter gene. Reporter activity was induced using doxycycline and measured after 16hr incubation. Luminescence was read using Viewlux (PerkinElmer), where a decrease in reporter activity would show a decrease in luminescence. The cytotoxicity of the compounds against ROR response-Luc reporter gene cell line was quantified by measuring the intracellular ATP content.
1,000 cells in 4 uL/well were dispensed into white wall/solid bottom 1536-well plates using a Multidrop Combi (Thermo Scientific) dispenser. Following incubation at 37 C and 5% CO2 for 5 hr, 23 nL compound or DMSO vehicle were transferred by a pin tool, then the plates were treated with 1 ul doxycycline to induce reporter gene activity. After 16 hr incubation at 37 C and 5% CO2, 5 uL/well of CellTiter-Glo reagent (Promega) was then added to each plate using a Flying Reagent Dispenser and incubated at room temperature for 30 min. The luminescence intensity was quantified on a ViewLux plate reader (PerkinElmer).
% is set by controls: 0 for no effect and ±100 for the full control effect; potency is the fitted concentration of half-maximal effect.

SMILES	activity change, negative = cytotoxicity	Potency
Nn1cnnc1	17.6% (inactive)	
Clc1ccccc1	-8.59% (inactive)	
[O-][Cl+]O	21.7% (inactive)	
COC(C)(C)C	8.2% (inactive)	
CCCCCOC(=O)c1ccccc1C(=O)OCCCCC	2.19% (inactive)	
C/C=C/C=O	0.926% (inactive)	
Cc1ccc(N)cc1Cl	9.38% (inactive)	
FC(Cl)(Cl)Cl	-2.1% (inactive)	
CN(C)c1ccc(N=Nc2ccccc2)cc1	-13.7% (inactive)	
O=[N+]([O-])c1ccc(Cl)c(Cl)c1Cl	9.51% (inactive)	
CCNCC	-1.76% (inactive)	
c1ccc(N=NNc2ccccc2)cc1	-5.29% (inactive)	
c1ccc(NNc2ccccc2)cc1	-3.44% (inactive)	
CCCCOC(C)=O	14.8% (inactive)	
O=[N+]([O-])c1ccccc1-c1ccccc1	5.66% (inactive)	
O=[N+]([O-])c1cccc(O)c1	9.97% (inactive)	
CC(C#N)CCC#N (stereo not given)	8.01% (inactive)	
CC(Cl)(Cl)Cl	26.7% (inactive)	
COP(=S)(OC)SCn1nnc2ccccc2c1=O	4.69% (inactive)	
COc1c(C(C)(C)C)cc([N+](=O)[O-])c(C)c1[N+](=O)[O-]	-2.12% (inactive)	

SMILES	activity change, negative = cytotoxicity	Potency
O=[N+]([O-])/C=C/c1ccccc1		37.6 µM (active)
O=C(O)C(Cl)(Cl)Br	12.7% (inactive)	
CC(C)(C)c1ccccc1O	3.78% (inactive)	
Nc1ccc(Cc2ccc(N)cc2)cc1	11.3% (inactive)	
Cc1cnc[nH]1	14.1% (inactive)	
CCCCC#N	8.98% (inactive)	
Cc1cc(-c2ccc(N)c(C)c2)ccc1N	-13.4% (inactive)	
CC(=O)CCC(C)=O	12.2% (inactive)	
Cc1ccc(N)cc1N	-8.79% (inactive)	
Nc1ccc(Oc2ccc(N)cc2)cc1	8.18% (inactive)	
O=[N+]([O-])c1ccccc1O	-16.3% (inactive)	
N#CCCCCC#N	9.68% (inactive)	
Cc1ccccc1[N+](=O)[O-]	1.58% (inactive)	
C=CCCl	7.7% (inactive)	
O=C(O)c1cccc(Cl)c1	-9.16% (inactive)	
O=Cc1ccc2c(c1)OCO2	-2.3% (inactive)	
S=c1[nH]c2ccccc2[nH]1	-8.54% (inactive)	
ClCC(Cl)Cl	-7.93% (inactive)	
CC1CC(=O)O1 (stereo not given)	-5.07% (inactive)	
Oc1cc(Cl)cc(Cl)c1	9.51% (inactive)	
